Screening results: PubChem BioAssay, National Center for Advancing Translational Sciences (NCATS)
RORg inh – qHTS for inhibitors of ROR gamma transcriptional activity. actives 5.4% (n = 310,000). Potency, µM (series often up to 53.6 µM), for inactives: at the highest dose activity change, negative = inhibition, most hits filed as inhibitors. Nuclear receptor ROR-gamma (Mus musculus), P51450. Drosophila S2 Gal4-RORgamma UAS-luciferase reporter, 20 h. AID 2551, 2010; note: potency is the fitted concentration of half-maximal effect; % is set by controls: 0 for no effect and ±100 for the full control effect; nearly all actives have a fitted effect of over 60% in size
Target sequence (P51450 whole entry, looked up, the tested form may be a part): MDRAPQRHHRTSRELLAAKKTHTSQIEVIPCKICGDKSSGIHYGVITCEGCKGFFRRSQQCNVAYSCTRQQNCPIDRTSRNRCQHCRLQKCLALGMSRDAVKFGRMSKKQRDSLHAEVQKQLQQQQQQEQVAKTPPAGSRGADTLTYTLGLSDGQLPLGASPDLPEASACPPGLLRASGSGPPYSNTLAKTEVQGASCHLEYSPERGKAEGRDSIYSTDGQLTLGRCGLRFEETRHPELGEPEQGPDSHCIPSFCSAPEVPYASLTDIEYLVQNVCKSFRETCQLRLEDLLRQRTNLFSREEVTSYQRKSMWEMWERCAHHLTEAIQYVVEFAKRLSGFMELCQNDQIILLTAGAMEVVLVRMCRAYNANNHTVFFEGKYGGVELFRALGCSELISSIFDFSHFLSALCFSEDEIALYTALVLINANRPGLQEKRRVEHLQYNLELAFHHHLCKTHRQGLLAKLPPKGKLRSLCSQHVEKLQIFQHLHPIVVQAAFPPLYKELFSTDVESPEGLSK
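Stably transfected Drosophila Schneider cells are the test system, with ROR gamma fused to Gal4 and luciferase under UAS control; luminescence is read after 20 hr of 700 uM copper sulfate induction at ambient temperature.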
VP16 counter – VP16 counterscreen qHTS for inhibitors of ROR gamma transcriptional activity | Drosophila S2 Gal4-VP16 UAS-luciferase, luminescence, 20 h | Potency, µM (highest dose often 53.6 µM), inactives show top-dose activity, negative = inhibition, most hits filed as inhibitors | AID 2546, 2010 | actives 3.5% (n = 310,000);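 note: Gal4-VP16 expression switched on by copper sulfate through the metallothionein promoter; potency is the fitted concentration of half-maximal effect; % is set by controls: 0 for no effect and ±100 for the full control effect; nearly all actives have a fitted effect of over 50% in size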
ELG1 DNA repair – qHTS screen for small molecules that inhibit ELG1-dependent DNA repair in human embryonic kidney (HEK293T) cells expressing luciferase-tagged ELG1 | actives 2.3% (n = 330,000) | Potency, µM (titrated, usually from 46.1 µM), inactives show at the top dose activity change, negative = inhibition, actives largely listed as inhibitors | AID 504467, 2011 | HEK293T ELG1-luciferase reporter, luminescence, 16 h; DNA damage induced by 5-fluorouridine; note: potency is the fitted concentration of half-maximal effect; % is set by controls: 0 for no effect and ±100 for the full control effect; nearly all actives have a fitted effect of over 55% in size
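Reporter activity after DNA damage by 5-fluorouridine is monitored. Compound-treated cells incubate 16 hr at 37 °C, then ONE-Glo is added for 30 min before luminescence reading.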
BRCA1 expr act – qHTS Assay to Identify Small Molecule Activators of BRCA1 Expression; AID 624202, 2012; actives 1.1% (n = 380,000); MCF7-BRCA1-FFLuc reporter, luminescence, 48 h; response scale: scaled: vehicle 0%, 10 µM genistein 100%; Potency, µM (doses to about 46.1 µM), inactives show at the highest dose activation, actives largely listed as activators; note: potency is the fitted concentration of half-maximal effect; nearly all actives have a fitted effect of over 80% in size
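MCF7 cells carrying a BRCA1-firefly luciferase reporter (2000 cells/well, phenol-red free MEM) were attached for 2 h at 37 °C, then given compounds for 48 h. Luminescence was read 15 min after luciferase reagent; activity normalized to genistein (10 microM) and DMSO.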
Giardia killer – Small Molecules that selectively kill Giardia lamblia: qHTS. actives 0.15% (n = 340,000). AID 540267, 2011. Giardia lamblia trophozoite viability. activity change, % at 7.66 µM, hits read low; in the data active = activity change below about -80%; inconclusive = between about -30% and that limit;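 note: parasites exposed to compound for two days anaerobically before the ATP read; % is set by controls: 0 for no effect and ±100 for the full control effect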
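Compounds were tested on trophozoites seeded at 100 cells/well and held 48 hrs at 37 deg C anaerobically. An ATP-based luminescent kit measured the remaining live cells.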
p53 reactivator – qHTS assay for re-activators of p53 using a Luc reporter. H1299 p53-A138V BP100-luciferase reporter, luminescence, 24 h. actives 0.063% (n = 320,000). Potency, µM (series often up to 92.2 µM), inactives show at the top dose activity change, positive = activation, actives largely listed as activators; note: potency is the fitted concentration of half-maximal effect; % of control where 0% means no effect; nearly all actives have a fitted effect of over 45% in size
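p53-null H1299 cells stably carrying temperature-sensitive p53-A138V and a BP100-luciferase reporter were pinned with compounds (4-point, 1:5 series) and held 24 hrs at 37 deg C. Luminescence was read 10 min after detection reagent.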
* = called active by the depositor; [ ] = dose if it differs, or a comment. Shown are actives, neighbours in structure and some others; about 7.6% of the full set was active somewhere. Unless noted, calls come from the whole dose curve; as a rule, active = well fitted curve in the direction sought with a large enough effect; inconclusive = small, poorly fitted or top-dose-only effect, or another doubt; inactive = no such curve, though single readings can be large; an effect the other way counts as inactive or inconclusive.

Results for CCN(CC)S(=O)(=O)c1ccc(C(=O)NC(=S)N(CCC#N)Cc2cccnc2)cc1 ?
RORg inh: 3.5µM*; VP16 counter: 11µM*; ELG1 DNA repair: -6%; BRCA1 expr act: 23%; Giardia killer: -16; p53 reactivator: -5%

What do the screens show for `CCn1c(SCC(=O)Nc2ccc(OC)cc2)nc2nc3c(cc2c1=O)COC(C)(C)C3`?
RORg inh: -8%; VP16 counter: -12%; ELG1 DNA repair: 21µM*; BRCA1 expr act: 2%; Giardia killer: 5; p53 reactivator: -5%

Results for COc1ccc(-c2csc(NC(=O)c3ccccc3F)c2C(=O)O)cc1 ?
RORg inh: 35%; VP16 counter: -1%; ELG1 DNA repair: 26%; BRCA1 expr act: 6.3µM*; Giardia killer: -6; p53 reactivator: 11%

How did CCOC(=O)[C@]12CCC=C1N(Cc1cccc3ccccc13)C(=O)[C@H](CC(=O)NCc1cccc3ccccc13)C2 do in these assays?
BRCA1 expr act: -7%

How did CCOc1ccc(-c2nnc(-c3cccs3)o2)cc1OCC do in these assays?
RORg inh: 3%; VP16 counter: 24%; ELG1 DNA repair: inconclusive; BRCA1 expr act: 8.9µM*; Giardia killer: 2; p53 reactivator: 16%

How did CCCC(=O)Nc1ccc(C(=O)Nc2cccc(OC)c2)cc1 do in these assays?
RORg inh: 21%; VP16 counter: -18%; ELG1 DNA repair: inconclusive; BRCA1 expr act: 42%; Giardia killer: 23; p53 reactivator: -7%

What do the screens show for `Cc1ccc(NC(=O)CSc2nccn2Cc2ccco2)cc1`?
RORg inh: 15%; VP16 counter: 0%; ELG1 DNA repair: inconclusive; BRCA1 expr act: 10µM*; Giardia killer: -17; p53 reactivator: 4%

How did CC(C)N(Cc1ccccc1)C(=O)Cn1c(=O)cnc2ccccc21 do in these assays?
RORg inh: -1%; VP16 counter: 4%; ELG1 DNA repair: -2%; BRCA1 expr act: 0%; Giardia killer: -10; p53 reactivator: 1%

Results for CC(C)CNS(=O)(=O)c1ccc(CCC(=O)Nc2cc(Cl)ccc2Oc2ccccc2)cc1 ?
RORg inh: 37%; VP16 counter: 0%; ELG1 DNA repair: 0%; BRCA1 expr act: 15%; Giardia killer: 8; p53 reactivator: 0%

What do the screens show for `COc1cccc(-n2nc(-c3ccnn3-c3ccc(C)cc3)c(=O)n(C)c2=O)c1`?
RORg inh: -27%; VP16 counter: -8%; ELG1 DNA repair: 21µM*; BRCA1 expr act: -32%; Giardia killer: 7; p53 reactivator: -3%

What do the screens show for `O=C(Nc1nc2ccccc2s1)c1ccc(F)cc1`?
RORg inh: 4.5µM*; VP16 counter: inconclusive; ELG1 DNA repair: inconclusive; BRCA1 expr act: inconclusive; Giardia killer: inconclusive; p53 reactivator: 3%

What do the screens show for `COc1ccccc1Oc1ccc2c(c1)C(=O)N(c1cccc3ncccc13)C2=O`?
RORg inh: inconclusive; VP16 counter: 10µM*; ELG1 DNA repair: 3%; BRCA1 expr act: -3%; Giardia killer: 0; p53 reactivator: 4%

What do the screens show for `CCOC(=O)c1ccc(NC(=O)CSc2nc(N)c(NC(=O)c3ccc(Br)o3)c(=O)[nH]2)cc1`?
RORg inh: -22%; VP16 counter: -8%; ELG1 DNA repair: -1%; BRCA1 expr act: -5%; Giardia killer: 2; p53 reactivator: 2%

What do the screens show for `CSc1ccc(/C=C/C(=O)NC(=O)c2ccccc2O)cc1`?
RORg inh: 6%; VP16 counter: -12%[10 µM]; ELG1 DNA repair: inconclusive; BRCA1 expr act: 13µM*; Giardia killer: 6; p53 reactivator: 6%

What do the screens show for `CC(=O)Oc1c(/C=C(\C#N)C(N)=O)[nH]c2ccccc12`?
RORg inh: 22%; VP16 counter: -9%; ELG1 DNA repair: 21µM*; BRCA1 expr act: -79%; Giardia killer: -14; p53 reactivator: -20%

Results for C=CCN(CC=C)S(=O)(=O)c1ccc(NC(=S)NC(=O)c2ccco2)cc1 ?
RORg inh: 0%; VP16 counter: inconclusive; ELG1 DNA repair: inconclusive; BRCA1 expr act: -27%; Giardia killer: -1; p53 reactivator: 5%

Results for CC(C)C[C@H](NC(=O)N1c2ccccc2NC(=O)[C@@H]1C(C)C)C(=O)N1CCC[C@@H]1C(=O)O ?
RORg inh: -19%; VP16 counter: -3%; ELG1 DNA repair: -9%; BRCA1 expr act: -3%; Giardia killer: 6; p53 reactivator: 3%

Results for COc1ccc2c(c1OC)C(=O)N(c1ccc(F)cc1)C2 ?
RORg inh: -16%; VP16 counter: -7%; ELG1 DNA repair: inconclusive; BRCA1 expr act: inconclusive; Giardia killer: -29; p53 reactivator: inconclusive

How did COc1cc(O)c2c(=O)c(-c3ccc(O[C@@H]4O[C@H](CO)[C@@H](O)[C@H](O)[C@H]4O)cc3)coc2c1 do in these assays?
RORg inh: -10%; VP16 counter: -3%; ELG1 DNA repair: inconclusive; BRCA1 expr act: 2µM*; Giardia killer: -8; p53 reactivator: 25%

Results for O=C(C=Cc1cccs1)c1cccs1 ?
BRCA1 expr act: 4%; Giardia killer: 0

Results for COc1cc(-c2cc(C(=O)NCc3ccc(S(N)(=O)=O)cc3)c3ccccc3n2)cc(OC)c1OC ?
RORg inh: -17%; VP16 counter: 1%; ELG1 DNA repair: 13µM*; BRCA1 expr act: -36%; Giardia killer: -20; p53 reactivator: -7%

How did Cc1ccc(CN2CCc3c(OCc4ccc(F)cc4)cccc3C2=O)cc1 do in these assays?
RORg inh: inconclusive; VP16 counter: inconclusive; ELG1 DNA repair: 5.8µM*; BRCA1 expr act: -22%; Giardia killer: 2; p53 reactivator: 4%

What do the screens show for `Cc1ccc(C(=O)N/N=C/c2c(O)ccc3ccccc23)cn1`?
RORg inh: 5µM*; VP16 counter: 7.1µM*; ELG1 DNA repair: inconclusive; BRCA1 expr act: -70%; Giardia killer: 10; p53 reactivator: 25%

What do the screens show for `C/C(=N\Nc1nc(C)cc(-c2ccccc2)n1)c1ccc(F)cc1`?
RORg inh: 3.2µM*; VP16 counter: 7.1µM*; ELG1 DNA repair: -6%; BRCA1 expr act: -3%; Giardia killer: -1

Results for Cc1cc(C)nc(N(C#N)S(=O)(=O)c2ccccc2Cl)n1 ?
RORg inh: -44%; VP16 counter: -5%; ELG1 DNA repair: 18%; BRCA1 expr act: 2%; Giardia killer: 8; p53 reactivator: 8%

How did CCN(CC)C(=S)SCC(=O)c1ccc(F)cc1 do in these assays?
RORg inh: inconclusive; VP16 counter: -10%; ELG1 DNA repair: inconclusive; BRCA1 expr act: 3.2µM*; Giardia killer: -7; p53 reactivator: 16%

Results for O=C(/C=C/Nc1ccc(F)cc1)c1ccc(Oc2ncccn2)cc1 ?
RORg inh: inconclusive; VP16 counter: inconclusive; ELG1 DNA repair: inconclusive; BRCA1 expr act: 54%; Giardia killer: -11; p53 reactivator: -2%

How did Cc1ccc(S(=O)(=O)N2CCOCC2)cc1NC(=O)c1cc2c(s1)CCC2 do in these assays?
RORg inh: 11%; VP16 counter: 0%; ELG1 DNA repair: 23µM*; BRCA1 expr act: -30%; Giardia killer: 4; p53 reactivator: -5%
